From PubChem BioAssay AID1159580 (chemical genetic matrix, 2015)
Where “and” joins values, the source holds several entries; their conditions need not be identical. Equal values may be shown once. Out of some 5,500 compounds screened, about 2,000 (36%) were called active. Roughly 18% stayed inconclusive and do not appear here. Cut-off read from the data, not from the text of the source: active = normalized growth mostly below about 0.91 (no sharp cut-off); inconclusive = no clear call, values can overlap the other calls; inactive = mostly above about 0.92. Some of the results follow.

Experiment: chemical genetic growth profiling, strain panel (AID 1159580);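 note: tested at 20 µM; growth read once vehicle control cultures reached saturation at 30 °C; 1 = growth at the plate median or of vehicle wells; lower values mean less growth of the strain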
Settings: S. cerevisiae deletion strains, growth OD

Measured: normalized growth

C[C@]12CCC(=O)C=C1C=CC1C2CC[C@@]2(C)C1CC[C@@]21CCC(=O)O1 (stereo partly specified)
active: locus YDL101C, strain DUN1, active compounds read low 0.877 | locus YDL192W, strain arf1, active compounds read low 0.866 | locus YDR137W, strain rgp1, active compounds read low 0.75 | locus YDR162C, strain NBP2, active compounds read low 0.584 | locus YDR392W, strain spt3, active compounds read low 0.662 | locus YDR502C, strain sam2, active compounds read low 0.914 | locus YGL086W, strain mad1, active compounds read low 0.917 | locus YKR001C, strain vps1, active compounds read low 0.788 | locus YLR039C, strain RIC1, active compounds read low 0.588 | locus YLR262C, strain YPT6 (second series), active compounds read low 0.792 | locus YLR262C, strain YPT6, active compounds read low 0.525 | locus YLR342W, strain FKS1 (second series), active compounds read low 0.785 | locus YLR418C, strain cdc73, active compounds read low 0.702 | locus YMR307W, strain GAS1, active compounds read low 0.597 | locus YNL307C, strain MCK1, active compounds read low 0.831 | locus YNR052C, strain pop2, active compounds read low 0.906 | locus YOR184W, strain ser1, active compounds read low 0.724 | locus YOR270C, strain vph1, active compounds read low 0.771 | locus YPR163C, strain tif3, active compounds read low 0.867
inactive: locus YAL013W, strain DEP1, active compounds read low 0.956 | locus YAL021C, strain ccr4, active compounds read low 0.971 | locus YAL026C, strain drs2, active compounds read low 0.97 | locus YAL030W, strain snc1, active compounds read low 0.974 | locus YBL061C, strain skt5, active compounds read low 0.977 | locus YBR009C, strain hhf1, active compounds read low 0.962 | locus YBR021W, strain FUR4, active compounds read low 1 | locus YBR023C, strain chs3, active compounds read low 0.979 | locus YBR171W, strain sec66, active compounds read low 0.966 | locus YBR229C, strain ROT2, active compounds read low 0.979 | locus YBR231C, strain swc5, active compounds read low 0.989 | locus YBR279W, strain paf1, active compounds read low 0.983 | locus YCL011C, strain gbp2, active compounds read low 0.968 | locus YCL016C, strain dcc1, active compounds read low 0.976 | locus YCL029C, strain bik1, active compounds read low 0.949 | locus YCL061C, strain MRC1, active compounds read low 0.954 | locus YCL069W, strain vba3, active compounds read low 0.974 | locus YCR088W, strain abp1, active compounds read low 0.974 | locus YDL005C, strain med2, active compounds read low 0.98 | locus YDL035C, strain GPR1, active compounds read low 0.962 | locus YDL040C, strain nat1, active compounds read low 0.977 | locus YDL074C, strain BRE1, active compounds read low 0.872 | locus YDL185W, strain tfp1, active compounds read low 0.967 | locus YDR001C, strain nth1, active compounds read low 0.952 | locus YDR069C, strain doa4, active compounds read low 0.984 | locus YDR101C, strain arx1, active compounds read low 0.955 | locus YDR150W, strain NUM1, active compounds read low 0.985 | locus YDR159W, strain sac3, active compounds read low 0.901 | locus YDR195W, strain ref2 1.12 | locus YDR297W, strain sur2, active compounds read low 0.981 | locus YDR318W, strain mcm21, active compounds read low 0.956 | locus YDR334W, strain swr1, active compounds read low 0.977 | locus YDR335W, strain msn5, active compounds read low 0.976 | locus YDR388W, active compounds read low 0.969 | locus YEL003W, strain gim4, active compounds read low 0.962 | locus YEL037C, strain rad23, active compounds read low 0.971 | locus YEL061C, strain CIN8 (second series), active compounds read low 0.967 | locus YEL061C, strain CIN8, active compounds read low 0.978 | locus YER015W, strain faa2, active compounds read low 0.979 | locus YER016W, strain bim1, active compounds read low 0.975 | locus YER110C, active compounds read low 0.965 | locus YER111C, strain swi4, active compounds read low 0.962 | locus YER155C, strain BEM2 (second series), active compounds read low 0.988 | locus YER155C, strain BEM2, active compounds read low 0.996 | locus YER167W, strain BCK2, active compounds read low 0.956 | locus YFR010W, strain ubp6, active compounds read low 0.986 | locus YGL078C, strain dbp3, active compounds read low 0.985 | locus YGL167C, strain pmr1, active compounds read low 0.968 | locus YGL173C, strain kem1, active compounds read low 0.953 | locus YGL227W, strain vid30, active compounds read low 0.988 | locus YGL240W, strain doc1, active compounds read low 0.992 | locus YGL248W, strain PDE1, active compounds read low 0.919 | locus YGL253W, strain hxk2, active compounds read low 0.947 | locus YGR135W, strain pre9, active compounds read low 0.936 | locus YGR252W, strain gcn5, active compounds read low 0.969 | locus YHR013C, strain ard1, active compounds read low 0.901 | locus YHR027C, strain rpn1, active compounds read low 0.982 | locus YHR030C, strain SLT2, active compounds read low 0.948 and 0.967 | locus YHR079C, strain IRE1 (second series), active compounds read low 0.971 | locus YHR079C, strain IRE1, active compounds read low 0.98 | locus YHR094C, strain hxt1, active compounds read low 0.974 | locus YHR129C, strain ARP1, active compounds read low 0.939 | locus YHR142W, strain chs7, active compounds read low 0.922 | locus YHR200W, strain rpn10, active compounds read low 0.984 | locus YIL066C, strain RNR3, active compounds read low 0.95 | locus YIL073C, strain SPO22, active compounds read low 0.948 | locus YIL125W, strain kgd1, active compounds read low 0.979 | locus YIR030C, strain dcg1, active compounds read low 0.979 | locus YJL092W, strain hpr5, active compounds read low 0.963 | locus YJL095W, strain BCK1 (second series), active compounds read low 0.984 | locus YJL095W, strain BCK1, active compounds read low 0.807 and 0.975 | locus YJL115W, strain asf1, active compounds read low 0.971 | locus YJL129C, strain trk1, active compounds read low 0.95 | locus YJL134W, strain LCB3, active compounds read low 0.982 | locus YJL154C, strain vps35, active compounds read low 0.979 | locus YJL164C, strain tpk1, active compounds read low 0.946 | locus YJL166W, strain qcr8, active compounds read low 0.993 | locus YJL168C, strain set2, active compounds read low 0.969 | locus YJL187C, strain SWE1 (second series), active compounds read low 0.931 | locus YJL187C, strain SWE1, active compounds read low 0.973 | locus YJR043C, strain POL32, active compounds read low 1.06 | locus YJR066W, strain TOR1, active compounds read low 0.951 | locus YKL009W, strain mrt4, active compounds read low 0.948 | locus YKL068W, active compounds read low 0.966 | locus YKL085W, strain MDH1 (second series), active compounds read low 0.971 | locus YKL085W, strain MDH1, active compounds read low 0.971 | locus YKL160W, strain elf1, active compounds read low 0.982 | locus YKR026C, strain gcn3, active compounds read low 0.98 | locus YKR091W, strain srl3, active compounds read low 0.969 | locus YLL001W, strain dnm1, active compounds read low 0.983 | locus YLL026W, active compounds read low 0.989 | locus YLL041C, strain sdh2, active compounds read low 0.983 | locus YLR027C, strain aat2, active compounds read low 0.994 | locus YLR058C, strain SHM2, active compounds read low 0.959 | locus YLR102C, strain apc9, active compounds read low 0.973 | locus YLR113W, strain HOG1, active compounds read low 0.934 | locus YLR221C, strain rsa3, active compounds read low 0.956 | locus YLR258W, strain gsy2, active compounds read low 0.964 | locus YLR268W, strain sec22, active compounds read low 0.914 | locus YLR320W, strain mms22, active compounds read low 0.9 | locus YLR330W, strain CHS5, active compounds read low 0.938 | locus YLR342W, strain FKS1, active compounds read low 0.961 | locus YLR357W, strain rsc2, active compounds read low 1.01 | locus YLR370C, strain arc18, active compounds read low 0.969 | locus YLR371W, strain rom2, active compounds read low 0.975 | locus YLR384C, strain iki3, active compounds read low 0.993 | locus YML016C, strain PPZ1, active compounds read low 0.973 | locus YML032C, strain rad52, active compounds read low 0.971 | locus YML120C, strain ndi1, active compounds read low 0.971 | locus YML124C, strain tub3, active compounds read low 0.986 | locus YMR058W, strain fet3, active compounds read low 0.964 | locus YMR078C, strain ctf18, active compounds read low 0.973 | locus YMR125W, strain sto1, active compounds read low 0.985 | locus YMR129W, active compounds read low 0.973 | locus YMR205C, strain PFK2, active compounds read low 0.938 | locus YMR223W, strain ubp8, active compounds read low 0.941 | locus YMR231W, strain pep5, active compounds read low 0.99 | locus YNL067W, strain RPL9B, active compounds read low 0.937 | locus YNL071W, strain lat1, active compounds read low 0.927 | locus YNL128W, strain TEP1, active compounds read low 0.965 | locus YNL153C, strain GIM3, active compounds read low 0.953 | locus YNL183C, strain NPR1, active compounds read low 0.928 | locus YNL209W, strain ssb2, active compounds read low 0.985 | locus YNL233W, strain BNI4, active compounds read low 0.923 | locus YNL248C, strain rpa49, active compounds read low 0.912 | locus YNL250W, strain rad50, active compounds read low 0.981 | locus YNL271C, strain bni1, active compounds read low 0.968 | locus YNL298W, strain CLA4, active compounds read low 0.955 | locus YNL322C, strain KRE1 (second series), active compounds read low 0.991 | locus YNL322C, strain KRE1, active compounds read low 0.997 | locus YNR049C, strain mso1, active compounds read low 0.947 | locus YOL012C, strain htz1 0.991 | locus YOL147C, strain pex11, active compounds read low 0.971 | locus YOR001W, strain rrp6, active compounds read low 1 | locus YOR061W, strain CKA2, active compounds read low 0.958 | locus YOR069W, strain VPS5, active compounds read low 0.975 | locus YOR070C, strain gyp1, active compounds read low 0.969 | locus YOR080W, strain dia2, active compounds read low 0.979 | locus YOR083W, strain WHI5, active compounds read low 0.975 | locus YOR106W, strain vam3, active compounds read low 0.961 | locus YOR136W, strain idh2, active compounds read low 0.963 | locus YOR144C, strain elg1, active compounds read low 0.976 | locus YOR231W, strain MKK1, active compounds read low 0.97 | locus YOR265W, strain rbl2, active compounds read low 0.983 | locus YOR290C, strain snf2, active compounds read low 0.947 | locus YOR316C, strain cot1, active compounds read low 0.968 | locus YPL051W, strain arl3, active compounds read low 0.969 | locus YPL055C, strain LGE1, active compounds read low 0.909 | locus YPL078C, strain atp4, active compounds read low 0.975 | locus YPL106C, strain sse1, active compounds read low 0.994 | locus YPL240C, strain hsp82, active compounds read low 0.998 | locus YPL241C, strain CIN2, active compounds read low 0.991 | locus YPL256C, strain CLN2, active compounds read low 0.946 | locus YPR119W, strain clb2, active compounds read low 0.981 | locus YPR141C, strain kar3, active compounds read low 0.947 | locus YPR167C, strain met16, active compounds read low 0.967 | strain wtn01, active compounds read low 0.902
